Measured values: PubChem BioAssay (NCATS)
Results filed as inconclusive are left out. Activity calls are given as the source filed them. Unless noted, the rule behind the calls is not given here.

Assays:
[1] = qHTS profiling of the MIPE4 collection as inhibitors of Plasmodium falciparum (DD2) proliferation (AID 743345); details: P. falciparum Dd2 in erythrocytes, SYBR Green DNA, 72 h; at 28.5 µM (top of the series) unless noted
How it was run: (§1)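 Parasite DNA was quantified by SYBR Green I fluorescence (ex 485, em 535 nm) after overnight lysis in saponin/Triton buffer at room temperature. Cultures at 0.3% parasitemia and 2.5% hematocrit were first exposed to compound for 72 h at 37 C; signals were normalised to artemisinin (0.29 uM) and vehicle wells.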

[2] = qHTS profiling of the MIPE4 collection as inhibitors of Plasmodium falciparum (DD2) proliferation (Rep 2) (AID 743346); details: P. falciparum Dd2 in erythrocytes, SYBR Green DNA, 72 h; at 28.5 µM (top of the series) unless noted
How it was run: as §1

[3] = qHTS profiling of the MIPE4 collection as inhibitors of Plasmodium falciparum (HB3) proliferation (AID 743347);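 note: plate controls were DMSO vehicle wells for no effect and artemisinin wells for full effect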; details: P. falciparum HB3 in erythrocytes, SYBR Green DNA, 72 h; at 28.5 µM (top of the series) unless noted
How it was run: as §1

[4] = High-throughput drug toxicity screening in the BPDCN cell line Gen2.2 (AID 1224824); details: Gen2.2 BPDCN cells; at 45.8 µM (top of the series) unless noted;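 note: cells exposed to compounds for 48 h before reading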
How it was run: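 Readout is ATP luminescence from Gen2.2 cells after two days of drug exposure in serum-containing medium at 37 °C. Values express percent activity, with vehicle defining full signal and 9.2 uM bortezomib defining zero.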

[5] = High-throughput drug toxicity screening in the BPDCN cell line Cal-1 (AID 1224825); details: Cal-1 BPDCN cell viability, qHTS; at 45.8 µM (top of the series) unless noted
How it was run: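 Viability of the BPDCN line Cal-1 is measured as ATP-based luminescence (CellTiter-Glo) following 48 h incubation with compounds. Percent activity uses DMSO-treated wells as 100% and 9.2 uM bortezomib as 0%.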

[6] = qHTS assay for measurement of the activity of small molecule inhibitors on Zika virus induced Caspase-3 activity in human iPSC derived neural progenitor cells (hNPCs) (AID 1224857; active = well fitted curve in the direction sought with a large enough effect; an effect the other way counts as inactive or inconclusive; note: nearly all actives have a fitted effect of over 65% in size; note: potency is the fitted concentration of half-maximal effect)
How it was run: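 In medium with heparin 2 ug/ml and cyclopamine 2 uM, hNPCs (350 cells/well) received compound for one hour and then Zika virus at 2 FFU/cell; caspase activity was measured by Caspase-Glo 3/7 luminescence 6 h post-infection.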

[7] = qHTS assay for measurement of the activity of small molecule inhibitors on Zika virus induced Caspase-3 activity in human astrocytoma cells (AID 1224859; active = well fitted curve in the direction sought with a large enough effect; an effect the other way counts as inactive or inconclusive;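 note: plate controls were ZIKV-infected untreated cells for no effect and uninfected cells for full effect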)
How it was run: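 A cell-based luminescent caspase-3/7 assay used SNB-19 cells infected with ZIKV (2 FFU/cell) for 6 h following 1 h compound pretreatment.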

[8] = qHTS Screen of the MIPE 4.0 Collection Against Ewings Sarcoma (RDES) (AID 1259252; active = well fitted curve in the direction sought with a large enough effect; an effect the other way counts as inactive or inconclusive; note: nearly all actives have a fitted effect of over 35% in size; note: potency is the fitted concentration of half-maximal effect)
How it was run: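 Here, cells in 5% FBS RPMI were exposed for two days (48 h) to compound dilutions added four hours after plating. ATP-based CellTiter-Glo luminescence measured viability, normalized to vehicle and no-cell blanks.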

[9] = qHTS profiling of the MIPE4 collection as inhibitors of Plasmodium falciparum (3D7) proliferation (AID 743344);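 note: scaled between DMSO vehicle wells and 0.29 µM artemisinin as full inhibition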; details: P. falciparum 3D7 in erythrocytes, SYBR Green DNA fluorescence, 72 h; at 28.5 µM (top of the series) unless noted
How it was run: as §1

[10] = qHTS Assay for Identifying Gametocytocidal Compounds (AID 743244; active = well fitted curve in the direction sought with a large enough effect; an effect the other way counts as inactive or inconclusive; note: potency is the fitted concentration of half-maximal effect); details: P. falciparum 3D7 stage III-V gametocytes, alamarBlue, 72 h; max response: stronger effect = lower value
How it was run: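 In this qHTS viability screen, late-stage 3D7 gametocytes are incubated with compound for 72 h, then with alamarBlue for 24 h; reduced resorufin fluorescence marks killing.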

[11] = qHTS profiling for inhibitors of Plasmodium falciparum (3D7) proliferation (AID 743322);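 note: infected erythrocytes exposed to compound for 72 h before lysis; 100% = DMSO vehicle wells and 0% = 0.29 µM artemisinin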; details: P. falciparum 3D7 proliferation; at 28.7 µM (top of the series) unless noted
How it was run: as §1

[12] = qHTS profiling for inhibitors of Plasmodium falciparum (DD2) proliferation (AID 743323); details: lower = more inhibition; at 28.7 µM (top of the series) unless noted
How it was run: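 1536-well qHTS; infected RBCs 0.3% parasitemia/2.5% Hct final; cpd 72 h 37 C 5% CO2; lysis buffer + SYBR Green I, o/n RT dark; FI 485/535; norm. to 0.29 uM artemisinin and DMSO, plate-stack corrected.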

[13] = qHTS profiling for inhibitors of Plasmodium falciparum (HB3) proliferation (AID 743324; active = well fitted curve in the direction sought with a large enough effect; an effect the other way counts as inactive or inconclusive;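 note: 100% = DMSO vehicle wells and 0% = artemisinin-treated control wells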); details: Plasmodium falciparum HB3 blood-stage proliferation; at 28.7 µM (top of the series) unless noted
How it was run: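 SYBR Green fluorescence (485 ex/535 em) of lysed cultures, incubated overnight at room temperature in the dark, quantifies parasite DNA. Infected erythrocytes at 0.3% parasitemia and 2.5% hematocrit were exposed 72 h; values normalized to DMSO and 0.29 uM artemisinin controls.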

Compound | parasite growth remaining, % of DMSO control (lower = more inhibition) [1] | parasite growth, % of control (lower = inhibition) [2] [%] | growth, % of control [3] [%] | cell viability, % of control (lower = more cytotoxic) [4] | viability (% of control) [5] | Potency [6] | Potency [7] | Potency [8] | parasite growth, % of DMSO control [9] [%] | Potency [10] | remaining parasite growth % (stronger effect = lower value) [11] [%] | activity, percent of control [12] [%] | remaining proliferation (% of control), lower = more inhibition [13] [%]
CCn1c(-c2nonc2N)nc2cncc(CNC3CCNCC3)c21 | 89.6% | 43.8 | 7.55 | 7.5% | 56.5% | inactive | inactive | 11.8 µM (active) |  |  |  |  | 
CNC1[C@H](O)C(O[C@@H]2C(O)C(O[C@H]3O[C@H]([C@@H](C)NC)CC[C@H]3N)[C@@H](N)C[C@H]2N)OC[C@]1(C)O (stereo not given in full) |  |  | 99.6 | 116% | 101% | 18.7 µM (active) | inactive | inactive |  |  |  |  | 
O=C(CO)N1CCC(c2[nH]nc(-c3ccc(Cl)cc3)c2-c2ccncn2)CC1 |  | 53.8 | 30.6 | 421% | 97.4% | inactive | inactive | inactive | 25.8 |  |  |  | 
C[C@@H]1CC=CC=CC=CC=C[C@@H](O[C@@H]2O[C@H](C)[C@@H](O)[C@H](N)[C@H]2O)C[C@@H]2O[C@](O)(C[C@@H](O)C[C@@H]3O[C@@H]3C=CC(=O)O1)C[C@H](O)[C@@H]2C(=O)O | 67% | 59 | 52.6 | 186% | 110% | inactive | inactive | 7.43 µM (active) |  |  |  |  | 
CC[C@H](C=C[C@@H](C)[C@H]1CC[C@H]2[C@@H]3CC=C4C[C@@H](O)CC[C@]4(C)[C@@H]3CC[C@]12C)C(C)C | 104% [at 9.64 µM] |  |  | 72.7% [at 23.2 µM] | 108% [at 23.2 µM] | inactive | inactive | inactive |  |  |  |  | 
O=S(=O)(NCCNCC=Cc1ccc(Br)cc1)c1cccc2cnccc12 | 19.2% | 35.5 | 33.3 | 247% | 57.7% | inactive | inactive | 2.64 µM (active) |  |  |  |  | 
CCC(=O)OCC(=O)[C@@]1(OC(=O)CC)[C@@H](C)C[C@@H]2[C@H]3CCC4=CC(=O)C=C[C@]4(C)[C@@]3(F)[C@@H](O)C[C@@]21C | 64.4% | 39.1 | 48.2 | 17.4% | 15% | inactive | inactive | inactive |  |  |  |  | 
Cc1[nH]c(C=C2C(=O)Nc3ccc(S(=O)(=O)N(C)c4cccc(Cl)c4)cc32)c(C)c1C(=O)N1CCN(C)CC1 |  | 14.4 | 4.63 | 2.96% | 0.852% | inactive | inactive | 26.4 µM (active) | 7.33 |  |  |  | 
CN1CCc2c(n(Cc3ccc(C(=O)NO)cc3)c3ccccc23)C1 |  | 9.26 | 4.11 | 17.7% | 3.16% | inactive | inactive | 14.8 µM (active) | 5.97 |  |  |  | 
CCC(=O)N1CCN(c2ccc(-n3c(=O)ccc4cnc5ccc(-c6cnc7ccccc7c6)cc5c43)cc2C(F)(F)F)CC1 | 8.22% | 8.45 | 4.5 | 6.39% | 20.2% | inactive | inactive |  | 5.26 | 5.26 µM (active) | 4.73 | 15.4 | 2.49
